Measured values from ChEMBL document CHEMBL3988442, “University of Dundee, Small-Polar-MMV Screening Library” (2021).

target: T1, Aspartate--tRNA(Asp/Asn) ligase (Mycobacterium tuberculosis (strain ATCC 25618 / H37Rv)) (UniProt P9WFW3); assay: Assay for Asp RNA synthetase-1 from Mycobacterium tuberculosis; format: functional; parameters: scale not given: in the data most compounds retested in dose-response had high values; conditions: 30 µM
T1 sequence (whole entry): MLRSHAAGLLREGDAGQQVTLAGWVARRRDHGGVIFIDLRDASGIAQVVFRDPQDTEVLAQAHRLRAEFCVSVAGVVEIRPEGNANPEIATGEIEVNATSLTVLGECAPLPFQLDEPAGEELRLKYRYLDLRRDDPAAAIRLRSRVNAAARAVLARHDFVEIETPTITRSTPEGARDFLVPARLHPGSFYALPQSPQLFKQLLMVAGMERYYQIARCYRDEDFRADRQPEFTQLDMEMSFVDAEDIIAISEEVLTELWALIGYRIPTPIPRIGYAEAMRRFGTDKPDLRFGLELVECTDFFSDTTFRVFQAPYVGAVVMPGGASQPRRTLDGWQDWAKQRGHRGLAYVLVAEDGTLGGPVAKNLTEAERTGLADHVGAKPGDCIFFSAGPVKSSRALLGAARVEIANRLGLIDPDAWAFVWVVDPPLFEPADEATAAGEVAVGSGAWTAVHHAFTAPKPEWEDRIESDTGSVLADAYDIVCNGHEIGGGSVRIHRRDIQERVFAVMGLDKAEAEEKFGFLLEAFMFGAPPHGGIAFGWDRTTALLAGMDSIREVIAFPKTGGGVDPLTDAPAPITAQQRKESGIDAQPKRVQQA

Structure (SMILES) | Percent Effect [%]
CCOc1ncccc1CNC(=O)N1CCCC1c1cc(C)no1 (stereo unspecified) | -2.06
CSCc1nc(C(C)(C)NC(=O)OC(C)(C)C)no1 | -0.954
O=C(CCNS(=O)(=O)c1ccccc1)NCc1ccoc1 | -2.82
Cc1cc(CN(C)C2CCCN(c3cccnn3)C2)on1 (stereo unspecified) | 0.172
Cc1nccn1CCC1CCCCN1Cc1ccncc1 (stereo unspecified) | -1.16
CN1C(=O)C(c2ccccc2)CC12CCN(CCOCCO)CC2 (stereo unspecified) | -1.23
Cc1nn(CCO)c(C)c1CNC1CCc2c(Cl)cccc21 (stereo unspecified) | 0.54
CCCSCC(=O)Nc1ncn(CC(=O)NCc2ccccc2)n1 | 1.55
Cc1nonc1CN(C)CC1(O)CCCN(CCC2CCCCC2)C1=O (stereo unspecified) | 0.149
Cc1cc(C)nc(N2Cc3cnn(Cc4ccc(F)cc4)c3C2)n1 | -2.29
CC1CCN(C(CNC(=O)CCn2cccn2)c2cccs2)CC1 (stereo unspecified) | -0.241
CN(CCNC(=O)N1CCN(Cc2ccon2)CC1)c1ccccc1 | 2.1
COCc1nc(CN2CCC3(CCCO3)CCC2=O)no1 (stereo unspecified) | -3.94
O=C(O)c1ccc(F)c(S(=O)(=O)Nc2c(F)cccc2-n2cccn2)c1 | -1.78
CN(Cc1csc(-c2cccs2)n1)C(=O)CCn1ccccc1=O | -1.85
CN(CCNC(=O)N1CCN(Cc2ccon2)CC1)C1CCCC1 | -5.04
C[S+]([O-])CCCNC(=O)c1cc(Br)c2c(c1)OCCO2 (stereo unspecified) | -1.74
COc1ccccc1OCCN1CCCC(c2noc(C3CC3)n2)C1 (stereo unspecified) | -2.65
CN(CCO)C(=O)c1coc(CN2CCN(c3ccccc3F)CC2)n1 | -3.46
Cc1nn(C)c(Cl)c1C1CCCN1c1ncnc2sccc12 (stereo unspecified) | -2.03
CCOC1CCN(C(=O)c2c(Cl)c3ccccc3n2C)CC1 | -2.01
